Test results from PubChem BioAssay (EPA / NIEHS).
Values joined by “and” are separate entries in the source; they are usually repeats but may differ in a detail not shown here. Equal entries are not always repeated. Inconclusive results are not listed. Some compounds were tested as several samples or in several runs, with calls that do not always agree. Active and inactive are the calls of the source. The calls were made as follows, unless noted: active = hit-call score of the fitted dose curve at least 0.9, where 1 is the maximum; inactive = score below 0.9.

Tests used:
[1] = read-out: Monokine induced gamma interferon (MIG), CXCL9 (gene 4283); test: BSK_3C_MIG: BioMAP Diversity Plus: 3C Assay for Monokine induced gamma interferon (MIG) Biomarker Activity (AID 2283021); conditions: primary human endothelial cells (HUVEC); actives raise or lower the signal;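 as to AC50: MIG protein level measured by immunoassay in the treated endothelial cultures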
In short: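 After 24 h of treatment, human umbilical vein endothelial cultures (3C system) had their MIG biomarker level determined by ELISA, with DMSO serving as negative control.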

[2] = target: human Vitamin D Receptor (VDR), VDR (gene 7421) (UniProt P11473); test: ATG_VDR_TRANS: Attagene TRANS-FACTORIAL HepG2 Assay for human Vitamin D Receptor (VDR) (AID 2283022; active = hit-call score of the fitted dose curve at least 0.9, where 1 is the maximum)
In short: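 HepG2 cells were transiently transfected with GAL4-UAS reporter units and a chimeric VDR-Gal4 construct, then dosed for 24 hours. Reporter mRNA was quantified by RT-PCR, fluorescent labeling, HpaI digestion and capillary electrophoresis; gain of signal analysed vs DMSO.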

[3] = BSK_3C_SRB: Viability Assessment in the BioMAP Diversity Plus: 3C Assay (AID 2283023); conditions: primary human endothelial cells (HUVEC);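 also: fitted both ways against DMSO so a hit may be signal rise or drop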
In short: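 Human umbilical vein endothelial cells in the 3C system, treated 24 h. Total protein measured by 0.1% sulforhodamine B staining after 10% TCA fixation, read at 560 nm; bidirectional fit versus DMSO.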

[4] = read-out: Matrix Metallopeptidase 1 (MMP1), MMP1 (gene 4312); test: BSK_BE3C_MMP1: BioMAP Diversity Plus: BE3C Assay for Matrix Metallopeptidase 1 (MMP1) Biomarker Activity (AID 2283024); conditions: primary human bronchial epithelial cells; actives raise or lower the signal
In short: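 Dose cells, wait 24 h, run MMP1 ELISA; cells are human bronchial epithelial primaries. Both increases and decreases relative to DMSO counted.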

[5] = BSK_3C_Vis: BioMAP Diversity Plus: 3C Assay for Morphology Visualization (AID 2283025); conditions: primary human endothelial cells (HUVEC);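 also: fitted both ways so gain or loss versus DMSO counts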;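 as to AC50: light microscopy image of cell morphology used as background control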
In short: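 Endothelial cells from human umbilical vein were treated with test chemicals for 24 h and inspected by light microscopy for changes in cell conformation.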

[6] = read-out: Pselectin, SELP (gene 6403); test: BSK_4H_Pselectin: BioMAP Diversity Plus: 4H Assay for Pselectin Biomarker Activity (AID 2283026); conditions: primary human endothelial cells (HUVEC); actives raise or lower the signal
In short: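 Human vascular endothelium from umbilical vein; P-selectin measured by ELISA at 24 h post-dose, with cytotoxicity checked by sulforhodamine B total-protein staining in parallel cultures (0.1% SRB after 10% TCA fixation, read at 560 nm).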

[7] = BSK_4H_SRB: Viability Assessment in the BioMAP Diversity Plus: 4H Assay (AID 2283027); conditions: primary human endothelial cells (HUVEC);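 also: cells exposed to compound for 24 h before staining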;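 as to AC50: curves fitted both ways versus DMSO so AC50 may be loss or gain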
In short: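 Human umbilical vein endothelial cells were dosed with chemical and, after 24 h, fixed with 10% TCA, stained with 0.1% sulforhodamine B, and read at 560 nm to give total protein as a cytotoxicity measure. Bidirectional fitting relative to DMSO control.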

[8] = BSK_BE3C_SRB: Viability Assessment in the BioMAP Diversity Plus: BE3C Assay (AID 2283028); conditions: primary human bronchial epithelial cells;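 as to AC50: fitted both ways so AC50 may mark signal gain or loss versus DMSO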
In short: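 Human bronchial epithelial primary cells in confluent culture, 24 h after chemical dosing; total protein by 0.1% SRB staining after 10% TCA fixation, read at 560 nm. Bidirectional fitting versus DMSO baseline.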

[9] = read-out: Thrombomodulin, THBD (gene 7056); test: BSK_3C_Thrombomodulin: BioMAP Diversity Plus: 3C Assay for Thrombomodulin Biomarker Activity (AID 2283029); conditions: primary human endothelial cells (HUVEC); actives raise or lower the signal
In short: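 Thrombomodulin ELISA, human primary HUVEC, 24 h post-dose; data fitted in both directions relative to DMSO.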

[10] = read-out: Vascular endothelial growth factor receptor 2 (Homo sapiens) (UniProt P35968); test: BSK_4H_VEGFRII: BioMAP Diversity Plus: 4H Assay for Vascular endothelial growth factor receptor 2 (VEGFR2) Biomarker Activity (AID 2283031); conditions: primary human endothelial cells (HUVEC); actives raise or lower the signal;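 as to AC50: cell-surface VEGFR2 protein level quantified by ELISA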
In short: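 Primary human umbilical vein endothelial cells (4H system), 24 h exposure; cell-surface VEGFR2 measured by ELISA. Bidirectional fitting versus DMSO; cytotoxicity checked in parallel by SRB total-protein staining.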

[11] = read-out: Human Leukocyte Antigen - DR isotype (HLADR), HLA-DRA (gene 3122); test: BSK_BE3C_HLADR: BioMAP Diversity Plus: BE3C Assay for Human Leukocyte Antigen - DR isotype (HLADR) Biomarker Activity (AID 2283032); conditions: primary human bronchial epithelial cells; actives raise or lower the signal
In short: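 Signal came from an ELISA for HLA-DR in human bronchial epithelial primary cells harvested 24 h after treatment; gain- and loss-of-signal fitting used DMSO controls as reference.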

[12] = read-out: Vascular cell adhesion molecule 1 (VCAM1), VCAM1 (gene 7412); test: BSK_4H_VCAM1: BioMAP Diversity Plus: 4H Assay for Vascular cell adhesion molecule 1 (VCAM1) Biomarker Activity (AID 2283033); conditions: primary human endothelial cells (HUVEC); actives raise or lower the signal;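 as to outcome: cell-surface VCAM-1 protein measured by ELISA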
In short: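 Endpoint derived from bidirectional fitting against DMSO controls of VCAM-1 ELISA signal in umbilical vein endothelial cells sampled at 24 h following treatment.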

[13] = read-out: Monokine induced gamma interferon (MIG), CXCL9 (gene 4283); test: BSK_BE3C_MIG: BioMAP Diversity Plus: BE3C Assay for Monokine induced gamma interferon (MIG) Biomarker Activity (AID 2283035); conditions: primary human bronchial epithelial cells; actives raise or lower the signal;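 as to outcome: MIG protein measured by ELISA in BE3C cultures after 24 h of dosing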
In short: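 ELISA read-out of MIG in human lung bronchial epithelial primary cultures, 24 h post-dosing. Bidirectional curve fit vs DMSO baseline.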

[14] = read-out: Transforming growth factor beta 1 (TGFb1), TGFB1 (gene 7040); test: BSK_BE3C_TGFb1: BioMAP Diversity Plus: BE3C Assay for Transforming growth factor beta 1 (TGFb1) Biomarker Activity (AID 2283036;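 also: TGF-b1 protein level measured by ELISA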); conditions: primary human bronchial epithelial cells; actives raise or lower the signal
In short: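 In this human primary bronchial epithelial system, an ELISA quantified TGF-b1 one day after dosing. Endpoint changes in either direction were fitted relative to DMSO.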

[15] = read-out: Plasminogen activator inhibitor-1 (PAI1), SERPINE1 (gene 5054); test: BSK_BE3C_PAI1: BioMAP Diversity Plus: BE3C Assay for Plasminogen activator inhibitor-1 (PAI1) Biomarker Activity (AID 2283037); conditions: primary human bronchial epithelial cells; actives raise or lower the signal
In short: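 PAI-1 biomarker levels in treated human bronchial epithelial cells are determined by ELISA at 24 h. Both increases and decreases relative to DMSO are fitted.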

[16] = read-out: urokinase plasminogen activator (uPA), PLAU (gene 5328); test: BSK_BE3C_uPA: BioMAP Diversity Plus: BE3C Assay for urokinase plasminogen activator (uPA) Biomarker Activity (AID 2283038); conditions: primary human bronchial epithelial cells; actives raise or lower the signal;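 as to outcome: uPA protein level quantified by ELISA in cell cultures; uPA read one day after compound addition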
In short: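 Primary human bronchial epithelial cells, uPA measured by ELISA 24 h after dosing. Bidirectional change relative to DMSO; cytotoxicity checked in parallel cultures by sulforhodamine B total-protein staining.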

[17] = read-out: Urokinase-type plasminogen activator receptor (uPAR), PLAUR (gene 5329); test: BSK_BE3C_uPAR: BioMAP Diversity Plus: BE3C Assay for Urokinase-type plasminogen activator receptor (uPAR) Biomarker Activity (AID 2283039); conditions: primary human bronchial epithelial cells; actives raise or lower the signal;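 as to outcome: cells exposed to compound for one day before measurement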
In short: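 A uPAR ELISA serves as the readout, taken 24 h after treating primary human bronchial epithelial cells. Responses in either direction are fitted against DMSO, which defines baseline activity.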

[18] = read-out: Interleukin-6 (IL6), IL6 (gene 3569); test: BSK_CASM3C_IL6: BioMAP Diversity Plus: CASM3C Assay for Interleukin-6 (IL6) Biomarker Activity for (AID 2283040); conditions: primary human coronary artery smooth muscle cells; actives raise or lower the signal
[19] = read-out: Interferon-gamma inducible Protein 10 (IP10), CXCL10 (gene 3627); test: BSK_BE3C_IP10: BioMAP Diversity Plus: BE3C Assay for Interferon-gamma inducible Protein 10 (IP10) Biomarker Activity (AID 2283034); conditions: primary human bronchial epithelial cells; actives raise or lower the signal
In short: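 Using primary human bronchial epithelial cultures, the assay captures IP-10 by ELISA one day (24 h) after exposure. Parallel SRB staining of total protein flags overt cytotoxicity. Fits run bidirectionally relative to DMSO.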

[20] = read-out: Urokinase-type plasminogen activator receptor (uPAR), PLAUR (gene 5329); test: BSK_4H_uPAR: BioMAP Diversity Plus: 4H Assay for Urokinase-type plasminogen activator receptor (uPAR) Biomarker Activity (AID 2283030); conditions: primary human endothelial cells (HUVEC); actives raise or lower the signal
In short: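 Human umbilical vein endothelial cells in the 4H system, 24 h after chemical dosing. Cell-surface uPAR measured by ELISA, fitted in both directions versus DMSO; cytotoxicity checked by SRB total protein in parallel cultures.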

human Vitamin D Receptor (VDR), VDR (gene 7421), sequence (P11473 whole entry, looked up, the tested form may be a part): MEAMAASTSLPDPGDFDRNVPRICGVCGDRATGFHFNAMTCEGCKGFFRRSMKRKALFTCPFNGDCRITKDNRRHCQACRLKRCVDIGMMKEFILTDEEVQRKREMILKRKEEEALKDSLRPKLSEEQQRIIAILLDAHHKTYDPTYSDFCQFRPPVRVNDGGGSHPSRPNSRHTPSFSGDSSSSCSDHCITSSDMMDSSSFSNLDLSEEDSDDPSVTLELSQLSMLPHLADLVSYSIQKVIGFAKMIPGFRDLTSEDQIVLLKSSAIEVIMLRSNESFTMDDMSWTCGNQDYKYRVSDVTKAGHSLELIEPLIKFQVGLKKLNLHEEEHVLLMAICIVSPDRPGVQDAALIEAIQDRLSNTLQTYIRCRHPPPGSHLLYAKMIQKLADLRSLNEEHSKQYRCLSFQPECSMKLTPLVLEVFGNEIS

With `C=C(C)C(=O)OCCC(F)(F)C(F)(F)C(F)(F)C(F)(F)C(F)(F)C(F)(F)F` the outcome [1] was “inactive”, the outcome [2] was “inactive” and the outcome [3] was “inactive”. For the same molecule, the outcome [4] was “inactive”, the outcome [5] was “inactive” and the outcome [6] was “inactive”. The AC50 [7] was 20 µM (active), the outcome [7] was “inactive” and the outcome [8] was “inactive”. The outcome [9] was “inactive”, the outcome [10] was “inactive” and the outcome [11] was “inactive”. The outcome [12] was “inactive”, the outcome [13] was “inactive” and the outcome [14] was “inactive”. For the same molecule, the outcome [15] was “inactive”, the outcome [16] was “inactive” and the outcome [17] was “inactive”. The AC50 [18] was 20 µM (active) and the outcome [18] was “inactive”.
For `CC#C[C@]1(O)CC[C@H]2[C@@H]3CCC4=CC(=O)CCC4=C3[C@@H](c3ccc(N(C)C)cc3)C[C@@]21C`, the AC50 [1] was 38.3 µM (active), the AC50 [3] was 30.5 µM (active) and the AC50 [4] was 0.623 µM (active). The outcome [5] was “inactive”, the AC50 [6] was 29.9 µM (active) and the AC50 [7] was 29.1 µM (active). For the same molecule, the outcome [8] was “inactive”, the outcome [9] was “inactive” and the outcome [10] was “inactive”. The outcome [11] was “inactive”, the AC50 [12] was 26.4 µM (active) and the AC50 [19] was 36.7 µM (active). For the same molecule, the outcome [13] was “inactive”, the outcome [14] was “inactive” and the AC50 [15] was 12.9 µM (active). For the same molecule, the AC50 [16] was 34.7 µM (active), the AC50 [17] was 33.7 µM (active) and the outcome [18] was “inactive”.
In the case of `OC1CCCCC1`, the outcome [1] is reported as “inactive”, the outcome [2] is reported as “inactive” and the outcome [3] is reported as “inactive”. For the same molecule, the outcome [4] was “inactive”, the outcome [5] was “inactive” and the outcome [6] was “inactive”. The outcome [7] was “inactive”, the outcome [8] was “inactive” and the outcome [20] was “inactive”. The outcome [10] was “inactive”, the outcome [11] was “inactive” and the outcome [12] was “inactive”. For the same molecule, the outcome [13] was “inactive”, the outcome [14] was “inactive” and the outcome [15] was “inactive”. The outcome [16] was “inactive”, the outcome [17] was “inactive” and the outcome [18] was “inactive”.
With `COCC(C)OCC(C)O` (configuration not stated) the outcome [1] was “inactive”, the outcome [3] was “inactive” and the outcome [4] was “inactive”. The AC50 [5] was 39 µM (active), the outcome [6] was “inactive” and the outcome [7] was “inactive”. For the same molecule, the outcome [8] was “inactive”, the outcome [20] was “inactive” and the outcome [10] was “inactive”. For the same molecule, the outcome [11] was “inactive”, the outcome [12] was “inactive” and the outcome [19] was “inactive”. The outcome [13] was “inactive”, the outcome [15] was “inactive” and the outcome [16] was “inactive”. For the same molecule, the outcome [17] was “inactive” and the outcome [18] was “inactive”.
In the case of `OCCC(F)(F)C(F)(F)C(F)(F)C(F)(F)C(F)(F)C(F)(F)F`, the AC50 [1] is reported as 44.8 µM (active) and 45.3 µM (active), the outcome [1] is reported as “inactive” and the AC50 [3] is reported as 57.7 µM (active). For the same molecule, the outcome [3] was “inactive”, the outcome [4] was “inactive” and the outcome [5] was “inactive”. For the same molecule, the AC50 [6] was 46.8 µM (active), the outcome [6] was “inactive” and the outcome [7] was “inactive”. The outcome [8] was “inactive”, the outcome [9] was “inactive” and the outcome [20] was “inactive”. For the same molecule, the AC50 [10] was 7.51 µM (active), the outcome [10] was “inactive” and the outcome [11] was “inactive”. The outcome [12] was “inactive”, the outcome [19] was “inactive” and the outcome [13] was “inactive”. The outcome [15] was “inactive”, the outcome [16] was “inactive” and the outcome [17] was “inactive”. The outcome [18] was “inactive”.
With `Cc1oc(-c2ccccc2)nc1CCOc1ccc(C[C@H](Nc2ccccc2C(=O)c2ccccc2)C(=O)O)cc1` the AC50 [1] was 36.8 µM (active), the AC50 [3] was 14.9 µM (active) and the outcome [4] was “inactive”. For the same molecule, the AC50 [5] was 37.5 µM (active), the AC50 [6] was 32.9 µM (active) and the AC50 [7] was 15.1 µM (active). The AC50 [8] was 5.13 µM (active), the AC50 [20] was 15.6 µM (active) and the outcome [10] was “inactive”. For the same molecule, the AC50 [11] was 3.01 µM (active), the AC50 [12] was 33.5 µM (active) and the AC50 [19] was 2.55 µM (active). For the same molecule, the AC50 [13] was 4.79 µM (active), the AC50 [15] was 5.29 µM (active) and the AC50 [16] was 1.8 µM (active). The AC50 [17] was 3.63 µM (active) and the AC50 [18] was 29.9 µM (active).
